Shown is part of a subset that was picked to be rich in hits.
TSG101-PTAP inh – qHTS Validation Assay for Inhibitors of HIV-1 Budding by Blocking the Interaction of PTAP/TSG101: Sytravon Library Screen; Tumor susceptibility gene 101 protein (Homo sapiens), Q99816; Potency, µM (series often up to 115 µM), usual class: inhibitors; Fluorescence polarization, FITC-PTAP peptide/Tsg101, 20 min; AID 1347069, 2019; 44,000 tested, under 10 active; note: potency is the fitted concentration of half-maximal effect; 0% is about no effect
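qHTS FP binding, 20 min r.t.: 10 uM Tsg101 domain + 50 nM FITC-PTAP peptide, pH 7.5 HEPES buffer with TCEP and EDTA.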
GALK inhibitor – qHTS Assay for Inhibitors of Human Galactokinase (GALK): NCGC Sytravon Library Screen; 44,000 tested, under 10 active; recombinant GALK, Kinase-Glo ATP luminescence, 1 h; AID 1347072, 2019; P51570; Potency, µM (series often up to 57.5 µM), for the others: top-dose activity, negative = inhibition, most hits filed as inhibitors;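 note: plate controls were full GALK reaction for no effect and reaction lacking GALK for full effect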
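Luminescent ATP-depletion readout (Kinase-Glo Plus) after 1 h room-temperature incubation of human GALK (5 nM) with galactose 100 µM and ATP 35 µM, pH 8.0 HEPES/Mg2+ buffer; compounds tested in qHTS format.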
NTMT1 inhibitor – Primary qHTS for Inhibitors of N-terminal methyltransferase 1 (NTMT1): MTaseGlo Assay | N-terminal Xaa-Pro-Lys N-methyltransferase 1 (Homo sapiens), Q9BV86 | NTMT1 MTase-Glo SAH luminescence, purified enzyme | Potency, µM (doses to about 114 µM), for inactives: at the top dose activity change, negative = inhibition, actives largely listed as inhibitors | actives 2.5% (n = 59,000);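 note: potency is the fitted concentration of half-maximal effect; plate controls were DMSO vehicle for no effect and no enzyme for full effect; nearly all actives have a fitted effect of over 65% in size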
B2AR arrestin ag – qHTS assay of beta-arrestin-biased ligands of beta2-adrenergic receptor: NCGC Sytravon Library Screen. Potency, µM (titrated, usually from 46.1 µM), actives largely listed as activators. HTLA Tango cells, beta-arrestin recruitment, luciferase luminescence, 18 h. AID 1347077, 2019. 44,000 tested, under 10 active;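 note: potency is the fitted concentration of half-maximal effect; 0% = DMSO and full agonism = EC100 isoproterenol or metaproterenol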
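Ligand-induced beta-arrestin recruitment to recombinant beta2-AR is measured via a tTA-driven luciferase reporter in Tango cells after 18 hr compound exposure at 37 degrees C. Concentrations span up to 46 microM.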
FH mod – Identification of activators of human fumarate hydratase by quantitative high-throughput screening; Fumarate hydratase, mitochondrial (Homo sapiens), P07954; FH coupled MDH/diaphorase resazurin fluorescence, 15 min; Potency, µM (highest dose often 79.9 µM), for inactives: at the top dose activity change, negative = inhibition, hits mostly inhibitors; actives 0.22% (n = 54,000); AID 1347055, 2019; note: potency is the fitted concentration of half-maximal effect; % is set by controls: 0 for no effect and ±100 for the full control effect; the screen sought activators but most active calls are inhibition curves; nearly all actives have a fitted effect of over 45% in size
GALC G270D up – A Novel Cell-Based Assay to Identify Small Molecules for B -Galactocerebrosidase; P54803; 145M-Twi-hGALC-G270D cells (Twitcher mouse brain line with human GALC G270D), HMU-beta-Gal fluorescence, 48 h; Potency, µM (doses to about 57.5 µM), actives largely listed as activators; actives 0.1% (n = 45,000); AID 1159614, 2016; note: potency is the fitted concentration of half-maximal effect; 0% is about no effect; nearly all actives have a fitted effect of over 65% in size
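Live 145M-Twi cells (Twitcher mouse brain-derived, GALC-null) stably expressing human GALC-G270D, with a wild-type GALC line, were compound-treated. Residual GALC activity was then read as fluorescence from 0.1 mM final HMU-β-gal at pH 5.2; higher signal means activation.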
Sfp PPTase inh – qHTS Assay for Inhibitos of Bacillus subtilis Sfp phosphopantetheinyl transferase (PPTase): Chemistry Optimization Followup; actives 78% (n = 230); shares compounds with NTMT1 inhibitor; AID 540350, 2011; Potency, µM (titrated, usually from 114 µM), for the others: top-dose activity change, negative = inhibition, usual class: inhibitors; purified Sfp PPTase enzyme activity, qHTS
HM489 growth – qHTS for Inhibitos of Bacillus subtilis Sfp phosphopantetheinyl transferase (PPTase): Chemistry Optimization Followup in B. Subtilis HM489; shares compounds with NTMT1 inhibitor; B. subtilis HM489 (acpS-) growth, BacTiter-Glo, 5 h; Potency, µM (series often up to 114 µM), inactives show top-dose activity change, negative = inhibition, actives largely listed as inhibitors; actives 50% (n = 220); AID 540353, 2011
Sfp PPTase gel – Gel-Based Assay for Inhibitos of Bacillus subtilis Sfp phosphopantetheinyl transferase (PPTase): Chemistry Optimization Followup; shares compounds with NTMT1 inhibitor; purified Sfp PPTase, gel-based product detection; Potency, µM (titrated, usually from 250 µM), without a hit: at the top dose activity change, negative = inhibition, usual class: inhibitors; actives 54% (n = 220); AID 540355, 2011
Sfp inh gel – qHTS Assay for Inhibitors of Bacillus subtilis Sfp phosphopantetheinyl transferase (PPTase): Gel Based Assay | purified Sfp PPTase, gel-based product detection | Potency, µM (series often up to 250 µM), for inactives: at the top dose activity change, negative = inhibition, usual class: inhibitors | shares compounds with NTMT1 inhibitor | actives 90% (n = 45)
Sfp inh SAR2 – qHTS Assay for Inhibitors of Bacillus subtilis Sfp phosphopantetheinyl transferase (PPTase): SAR Round 2; shares compounds with NTMT1 inhibitor; purified Sfp enzyme, PPTase activity, qHTS; Potency, µM (series often up to 57.1 µM), without a hit: top-dose activity change, negative = inhibition, most hits filed as inhibitors; actives 87% (n = 230)
hGST ctr – qHTS Assay for Inhibitors of Bacillus subtilis Sfp phosphopantetheinyl transferase (PPTase): SAR in hGST A1-1; shares compounds with NTMT1 inhibitor; hGST A1-1 enzyme activity counter-screen, qHTS; Potency, µM (top dose mostly 114 µM), for inactives: at the top dose activity change, negative = inhibition, hits mostly inhibitors; 55 tested, under 10 active
HSD17B4 counter – Extended Characterization of HPGD Inhibitors: Counterscreen Against HSD17b4; shares compounds with NTMT1 inhibitor; purified HSD17B4, estradiol/NAD+, NADH fluorescence; actives 10% (n = 230); Potency, µM (doses to about 57.1 µM), without a hit: at the highest dose activity change, negative = inhibition, hits mostly inhibitors
ALDH1A1 inh – Extended Characterization of HPGD Inhibitors: Counterscreen Against ALDH1A1. recombinant ALDH1A1, NADH fluorescence, propionaldehyde/NAD+. Potency, µM (top dose mostly 57.1 µM), for inactives: top-dose activity change, negative = inhibition, actives largely listed as inhibitors. shares compounds with NTMT1 inhibitor. actives 93% (n = 230)
Target sequence (P00352 whole entry, looked up): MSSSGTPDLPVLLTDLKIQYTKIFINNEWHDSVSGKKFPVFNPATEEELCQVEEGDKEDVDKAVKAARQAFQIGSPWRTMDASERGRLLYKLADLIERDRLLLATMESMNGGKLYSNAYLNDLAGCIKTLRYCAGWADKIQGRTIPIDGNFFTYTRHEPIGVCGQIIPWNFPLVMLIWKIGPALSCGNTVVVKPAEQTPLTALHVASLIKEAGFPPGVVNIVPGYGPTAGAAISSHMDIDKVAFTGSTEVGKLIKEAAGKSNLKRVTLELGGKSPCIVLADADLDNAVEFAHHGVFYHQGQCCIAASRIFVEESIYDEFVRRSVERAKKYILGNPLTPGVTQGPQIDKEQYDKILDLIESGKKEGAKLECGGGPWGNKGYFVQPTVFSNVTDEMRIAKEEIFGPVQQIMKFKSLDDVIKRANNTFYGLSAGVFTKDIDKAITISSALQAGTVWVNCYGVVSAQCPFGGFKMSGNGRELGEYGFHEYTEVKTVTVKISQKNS
NNMT inh – Counterscreen qHTS for Inhibitors of N-terminal methyltransferase 1 (NTMT1): NNMT MTaseGlo assay; actives 10% (n = 120); shares compounds with NTMT1 inhibitor; AID 1645878, 2021; Potency, µM (series often up to 57.1 µM), without a hit: at the top dose activity, negative = inhibition, hits mostly inhibitors; NNMT MTase-Glo luminescence, SAH detection
* marks the source's active call; other numbers are inactive results; i = inactive; u = inconclusive; x = no result shown; [ ] = another dose, or the depositor's remark. Calls come from the whole dose curve; as a rule, active = well fitted curve in the direction sought with a large enough effect; inconclusive = small, poorly fitted or top-dose-only effect, or another doubt; inactive = no such curve, though single readings can be large; an effect the other way counts as inactive or inconclusive.

SMILES | TSG101-PTAP inh | GALK inhibitor | NTMT1 inhibitor | B2AR arrestin ag | FH mod | GALC G270D up | Sfp PPTase inh | HM489 growth | Sfp PPTase gel | Sfp inh SAR2 | HSD17B4 counter | ALDH1A1 inh | others
C[C@@H](Oc1cc(-n2cnc3ccc(OC4CCN(C)CC4)cc32)sc1C(N)=O)c1ccccc1C(F)(F)F | x | x | 2.2µM* | x | -11% | x | x | x | x | x | x | x | NNMT inh=u
CC1(C)[C@H]2C[C@H](C/C=C\CCCC(=O)O)[C@@H](NC(=O)c3csc4ccc(O)cc34)[C@@H]1C2 | x | x | 2%[57.5 µM] | x | -1% | x | x | x | x | x | x | x
Cc1ccnc(NC(=S)N[C@@H]2CCN(c3cccc(C(F)(F)F)c3)C2)c1 | x | x | 16% | x | x | x | u | u | 19% | u | 9% | 24µM* | Sfp inh gel=0%;hGST ctr=u
Cc1ccc(OCCn2c(CCNC(=O)c3cc(F)cc(F)c3)nc3ccccc32)cc1 | x | x | 3% | x | x | x | x | x | x | x | x | x
CCc1nc(SC)ncc1C(=O)N1CCN(c2cc(Cl)ccc2C)CC1 | i | 4% | u | i | -8% | i | x | x | x | x | x | x
Cc1ccnc(NC(=S)Nc2cccc(C(F)(F)F)c2)c1 | x | x | 0% | x | x | x | 10µM* | 12µM* | 2% | 23µM* | -3% | 22µM* | Sfp inh gel=u;hGST ctr=0.21µM*
CCC(C)CNCC(=O)N1CCC2SC=CC2C1COc1cccc(C)c1 (stereo unspecified) | x | x | -6%[57.5 µM] | x | 1% | x | x | x | x | x | x | x
Cc1ccnc(NC(=S)N2CCN(c3ccc(Cl)cc3Cl)CC2)c1 | x | x | u | x | x | x | 1.9µM* | 8.3µM* | 13µM* | 0.73µM* | -18% | 5.4µM*
COC1C(CO)OC(n2cnc3c(=O)[nH]cnc32)C1O (stereo unspecified) | x | x | u | x | -1% | x | x | x | x | x | x | x
Cc1ccccc1NC(=O)c1c(NC(=O)C(F)(F)F)sc2c1CCCCC2 | i | -1% | -6% | i | u | i | x | x | x | x | x | x
C/C(=N\NC(=S)N1CCC1)c1ccccn1 | x | x | -6% | x | x | x | x | x | x | x | x | x
Cc1ccnc(CC(=S)N2CCN(c3cccc(C(F)(F)F)c3)CC2)c1 | x | x | 0% | x | x | x | 24µM* | u | 10µM* | u | u | 9.6µM*
Cc1[nH]c(/C=C2\C(=O)Nc3cc(-c4ccccc4)ccc32)c(C)c1CCC(=O)O | x | x | u | x | -18% | x | x | x | x | x | x | x | NNMT inh=28%
CC(C)=CCC[C@](C)(O[C@@H]1O[C@H](CO[C@@H]2OC[C@@H](O)[C@H](O)[C@H]2O)[C@@H](O)[C@H](O)[C@H]1O)[C@H]1CC[C@]2(C)[C@@H]1[C@H](O)C[C@@H]1[C@@]3(C)CC[C@H](O[C@@H]4O[C@H](CO)[C@@H](O)[C@H](O)[C@H]4O[C@@H]4O[C@H](CO)[C@@H](O)[C@H](O)[C@H]4O)C(C)(C)[C@@H]3CC[C@]12C | x | x | 35%[29.8 µM] | x | 3%[53.3 µM] | x | x | x | x | x | x | x
